“And” between values parts separate entries of the source, which are not always exact repeats. Equal entries are not always repeated. About 83,000 compounds went through this panel and 20% of them were active in at least one assay; those are over-represented in the sample as a whole.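 Percent growth is the endpoint: 0 to 100 indicates growth inhibition (40 means 60% inhibition), 0 means no net growth, and negative values indicate cell death.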 The source made the active and inactive calls. The calls were made as follows: active = growth percent below 10; inactive = the rest.
Tests used:
Test in all cases: NCI-60 one-dose screen, 48 h (100 = growth as untreated, 0 = no growth, -100 = all killed)
[1] = system: HT29 colon
[2] = system: SNB-75 CNS
[3] = system: SNB-19 CNS
[4] = system: U251 CNS
[5] = system: PC-3 prostate
[6] = system: SK-MEL-5 melanoma
[7] = system: UACC-62 melanoma
[8] = system: LOX IMVI melanoma
[9] = system: SK-MEL-28 melanoma
[10] = system: SK-MEL-2 melanoma
[11] = system: SN12C renal
[12] = system: UO-31 renal
[13] = system: TK-10 renal
[14] = system: ACHN renal
[15] = system: CAKI-1 renal
[16] = system: A498 renal
[17] = system: CCRF-CEM leukemia
[18] = system: MOLT-4 leukemia
[19] = system: HCT-15 colon; conditions: 10 µM

Compound: CC(=O)O[C@H]1C(=O)[C@@]2(C)[C@H]([C@H](OC(=O)c3ccccc3)[C@]3(O)C[C@H](OC(=O)[C@H](O)[C@@H](NC(=O)c4ccccc4)c4ccccc4)C(C)=C1C3(C)C)[C@]1(OC(C)=O)CO[C@@H]1C[C@@H]2O
- growth ([1]; 0.01 µM): 3.27% (active)
- growth ([1]; 2.5 µM): -29.4% (active)
- growth ([1]; 5 µM): -21.4% (active)
- growth ([1]; 10 µM): -21.5% (active) and -18.2% (active)
- growth ([2]; 0.01 µM): -1.17% (active)
- growth ([2]; 2.5 µM): -28% (active)
- growth ([2]; 5 µM): -16.7% (active)
- growth ([2]; 10 µM): -38.5% (active) and -19.3% (active)
- growth ([3]; 0.01 µM): 30% (inactive)
- growth ([3]; 2.5 µM): 25.9% (inactive)
- growth ([3]; 5 µM): 30.1% (inactive)
- growth ([3]; 10 µM): 31.4% (inactive) and 35.6% (inactive)
- growth ([4]; 0.01 µM): 27.9% (inactive)
- growth ([4]; 2.5 µM): 12.3% (inactive)
- growth ([4]; 5 µM): 13.9% (inactive)
- growth ([4]; 10 µM): 10.6% (inactive) and 15.9% (inactive)
- growth ([5]; 0.01 µM): 25% (inactive)
- growth ([5]; 2.5 µM): 26.2% (inactive)
- growth ([5]; 5 µM): 34.7% (inactive)
- growth ([5]; 10 µM): -45.5% (active) and 37.3% (inactive)
- growth ([6]; 0.01 µM): 18% (inactive)
- growth ([6]; 2.5 µM): 4.29% (active)
- growth ([6]; 5 µM): 17.5% (inactive)
- growth ([6]; 10 µM): 34.6% (inactive) and 13% (inactive)
- growth ([7]; 0.01 µM): 24.9% (inactive)
- growth ([7]; 2.5 µM): 34.2% (inactive)
- growth ([7]; 5 µM): 40.3% (inactive)
- growth ([7]; 10 µM): 41.8% (inactive) and 42.9% (inactive)
- growth ([8]; 0.01 µM): 35.4% (inactive)
- growth ([8]; 2.5 µM): 9.12% (active)
- growth ([8]; 5 µM): 42.1% (inactive)
- growth ([8]; 10 µM): 35.1% (inactive) and 42.3% (inactive)
- growth ([9]; 2.5 µM): 71.3% (inactive)
- growth ([9]; 5 µM): 76.6% (inactive)
- growth ([9]; 10 µM): 75.7% (inactive)
- growth ([10]; 0.01 µM): 72.5% (inactive)
- growth ([10]; 2.5 µM): 3.85% (active)
- growth ([10]; 5 µM): 21.3% (inactive)
- growth ([10]; 10 µM): 25.7% (inactive) and 32% (inactive)
- growth ([11]; 0.01 µM): 46.3% (inactive)
- growth ([11]; 2.5 µM): 25.5% (inactive)
- growth ([11]; 5 µM): 32% (inactive)
- growth ([11]; 10 µM): 55.6% (inactive) and 33.2% (inactive)
- growth ([12]; 0.01 µM): 103% (inactive)
- growth ([12]; 2.5 µM): 42.6% (inactive)
- growth ([12]; 5 µM): 42.7% (inactive)
- growth ([12]; 10 µM): 9.24% (active) and 39.3% (inactive)
- growth ([13]; 0.01 µM): 87.7% (inactive)
- growth ([13]; 2.5 µM): 44.7% (inactive)
- growth ([13]; 5 µM): 46.1% (inactive)
- growth ([13]; 10 µM): 18.4% (inactive) and 43.6% (inactive)
- growth ([14]; 0.01 µM): 95.3% (inactive)
- growth ([14]; 2.5 µM): 42.4% (inactive)
- growth ([14]; 5 µM): 44.8% (inactive)
- growth ([14]; 10 µM): 25.4% (inactive) and 43.1% (inactive)
- growth ([15]; 0.01 µM): 93.4% (inactive)
- growth ([15]; 2.5 µM): 22.2% (inactive)
- growth ([15]; 5 µM): 23.1% (inactive)
- growth ([15]; 10 µM): 25.1% (inactive) and 23.4% (inactive)
- growth ([16]; 0.01 µM): 61.7% (inactive)
- growth ([16]; 2.5 µM): 74.4% (inactive)
- growth ([16]; 5 µM): 96.2% (inactive)
- growth ([16]; 10 µM): 93.6% (inactive) and 52.1% (inactive)
- growth ([17]; 0.01 µM): 11.7% (inactive)
- growth ([17]; 2.5 µM): 2.13% (active)
- growth ([17]; 5 µM): 5.52% (active)
- growth ([17]; 10 µM): 7.71% (active) and 5.2% (active)
- growth ([18]; 0.01 µM): 48.2% (inactive)
- growth ([18]; 10 µM): 22.8% (inactive)

Compound: CCOC(=O)[C@]1(Br)CC[C@@]1(Br)C(=O)OCC
- growth ([1]; 10 µM): 83.1% (inactive)
- growth ([2]; 10 µM): 92.4% (inactive)
- growth ([3]; 10 µM): 106% (inactive)
- growth ([4]; 10 µM): 98.3% (inactive)
- growth ([5]; 10 µM): 97.3% (inactive)
- growth ([6]; 10 µM): 103% (inactive)
- growth ([7]; 10 µM): 77.9% (inactive)
- growth ([8]; 10 µM): 82.5% (inactive)
- growth ([9]; 10 µM): 110% (inactive)
- growth ([10]; 10 µM): 91.7% (inactive)
- growth ([11]; 10 µM): 98.1% (inactive)
- growth ([12]; 10 µM): 61.5% (inactive)
- growth ([13]; 10 µM): 95.9% (inactive)
- growth ([14]; 10 µM): 78.9% (inactive)
- growth ([15]; 10 µM): 90.3% (inactive)
- growth ([16]; 10 µM): 115% (inactive)
- growth ([17]; 10 µM): 99.8% (inactive)
- growth ([18]; 10 µM unless noted): 36.8% (inactive)

Compound: COc1ccc2oc(-c3ccc(Cl)cc3)c(N3CCN(C)CC3)c2c1
- growth ([1]; 10 µM): -1.44% (active)
- growth ([2]; 10 µM): 18.3% (inactive)
- growth ([3]; 10 µM): 48.6% (inactive)
- growth ([4]; 10 µM): 20.1% (inactive)
- growth ([5]; 10 µM): 4.07% (active)
- growth ([6]; 10 µM): -14.8% (active)
- growth ([7]; 10 µM): -52.6% (active)
- growth ([8]; 10 µM): -87.5% (active)
- growth ([9]; 10 µM): -12.3% (active)
- growth ([10]; 10 µM): -15.9% (active)
- growth ([11]; 10 µM): 37.2% (inactive)
- growth ([12]; 10 µM): -5.46% (active)
- growth ([13]; 10 µM): -1.47% (active)
- growth ([14]; 10 µM): 4.13% (active)
- growth ([15]; 10 µM): -11.6% (active)
- growth ([16]; 10 µM): 52.4% (inactive)
- growth ([17]; 10 µM): -12.6% (active)
- growth ([18]; 10 µM unless noted): 12.5% (inactive)

Compound: O=Nc1ccc(Nc2ccccc2)cc1
- growth ([1]; 10 µM): 95.1% (inactive)
- growth ([2]; 10 µM): 80.4% (inactive)
- growth ([3]; 10 µM): 98.3% (inactive)
- growth ([4]; 10 µM): 87.8% (inactive)
- growth ([5]; 10 µM): 82.8% (inactive)
- growth ([6]; 10 µM): 87.9% (inactive)
- growth ([7]; 10 µM): 96.9% (inactive)
- growth ([8]; 10 µM): 23.5% (inactive)
- growth ([9]; 10 µM): 120% (inactive)
- growth ([10]; 10 µM): 109% (inactive)
- growth ([11]; 10 µM): 95.6% (inactive)
- growth ([12]; 10 µM): 53.9% (inactive)
- growth ([13]; 10 µM): 116% (inactive)
- growth ([14]; 10 µM): 41.5% (inactive)
- growth ([15]; 10 µM): 66.1% (inactive)
- growth ([16]; 10 µM): 87.2% (inactive)
- growth ([17]; 10 µM): 2.09% (active)
- growth ([18]; 10 µM unless noted): 15% (inactive)

Compound: O=C1c2cccc3cc([N+](=O)[O-])cc(c23)C(=O)N1CCN1CCCC1
- growth ([1]; 10 µM): 2.59% (active)
- growth ([2]; 10 µM): -15.1% (active)
- growth ([3]; 10 µM): -0.129% (active)
- growth ([4]; 10 µM): -12.3% (active)
- growth ([5]; 10 µM): 14.4% (inactive)
- growth ([6]; 10 µM): -88.6% (active)
- growth ([7]; 10 µM): -66.1% (active)
- growth ([8]; 10 µM): -65.9% (active)
- growth ([9]; 10 µM): -36.5% (active)
- growth ([10]; 10 µM): 4.73% (active)
- growth ([11]; 10 µM): -18.2% (active)
- growth ([12]; 10 µM): -42.8% (active)
- growth ([13]; 10 µM): -11.3% (active)
- growth ([14]; 10 µM): -57.9% (active)
- growth ([15]; 10 µM): -14% (active)
- growth ([16]; 10 µM): -64.4% (active)
- growth ([17]; 10 µM): -5.62% (active)
- growth ([18]; 10 µM unless noted): -17.9% (active)

Compound: CC1CCC2(C(=O)O)CCC3(C)C(=CCC4C5(C)CC(O)C(O)C(C)(CO)C5C(O)CC43C)C2C1C (stereo unspecified)
- growth [19]: 112% (inactive)
- growth ([1]; 10 µM): 110% (inactive)
- growth ([2]; 10 µM): 91.8% (inactive)
- growth ([3]; 10 µM): 98.7% (inactive)
- growth ([4]; 10 µM): 103% (inactive)
- growth ([5]; 10 µM): 97.5% (inactive)
- growth ([6]; 10 µM): 4.98% (active)
- growth ([7]; 10 µM): 104% (inactive)
- growth ([8]; 10 µM): 107% (inactive)
- growth ([10]; 10 µM): 104% (inactive)
- growth ([11]; 10 µM): 96.1% (inactive)
- growth ([12]; 10 µM): 92.8% (inactive)
- growth ([13]; 10 µM): 108% (inactive)
- growth ([14]; 10 µM): 116% (inactive)
- growth ([15]; 10 µM): 118% (inactive)
- growth ([17]; 10 µM): 88.5% (inactive)
- growth ([18]; 10 µM unless noted): 113% (inactive)

Compound: O=[N+]([O-])c1cc(S(=O)(=O)Nc2ccccc2)ccc1Cl
- growth ([1]; 10 µM): 101% (inactive)
- growth ([2]; 10 µM): 69.3% (inactive)
- growth ([3]; 10 µM): 95.5% (inactive)
- growth ([4]; 10 µM): 100% (inactive)
- growth ([5]; 10 µM): 94.3% (inactive)
- growth ([6]; 10 µM): 92.8% (inactive)
- growth ([7]; 10 µM): 84.7% (inactive)
- growth ([8]; 10 µM): 77.6% (inactive)
- growth ([9]; 10 µM): 102% (inactive)
- growth ([10]; 10 µM): 93.3% (inactive)
- growth ([11]; 10 µM): 95.7% (inactive)
- growth ([12]; 10 µM): 76.7% (inactive)
- growth ([13]; 10 µM): 99.1% (inactive)
- growth ([14]; 10 µM): 94.2% (inactive)
- growth ([15]; 10 µM): 77.3% (inactive)
- growth ([16]; 10 µM): 96.8% (inactive)
- growth ([17]; 10 µM): 85.9% (inactive)
- growth ([18]; 10 µM unless noted): 89% (inactive)
